Laboratory results as given in ChEMBL document CHEMBL1157539, “Thousands of chemical starting points for antimalarial lead identification” (Nature, 2010).

How the values were obtained:
Type in all cases: functional
[1] = tested on: Plasmodium falciparum; experiment: GSK_TCMDC: Inhibition of Plasmodium falciparum 3D7 in whole red blood cells, using parasite LDH activity as an index of growth. Test compounds present at 2uM
[2] = tested on: Plasmodium falciparum; experiment: GSK_TCMDC: Inhibition of Plasmodium falciparum Dd2 in whole red blood cells, using parasite LDH activity as an index of growth. Test compounds present at 2uM
[3] = tested on: HepG2; experiment: GSK_TCMDC: Percent inhibition of human HepG2 cell line. Test compounds present at 10uM.

COc1cc2c(cc1OC)-c1cc(=Nc3c(C)cc(C)cc3C)n(C)c(=O)n1CC2.Cl
Inhibition [1]: 92%
Inhibition [2]: 29%
Inhibition [3]: 14%

CN(CCc1ccccc1)c1ncc(-c2cccc(CNCCC3CCCN3C)c2)cn1 (stereo not drawn)
Inhibition [1]: 92%
Inhibition [2]: 98%
Inhibition [3]: 99%

O=C(Nc1ccc(-c2nc3ccccc3[nH]2)cc1)c1ccc(S(=O)(=O)N2CCc3ccccc32)cc1
Inhibition [1]: 100%
Inhibition [2]: 34%
Inhibition [3]: 32%

O=C(NC1CC1)c1ccc(N2CCN(Cc3ccc(Cl)cc3)CC2)nc1.O=C(O)C(F)(F)F
Inhibition [1]: 84%
Inhibition [2]: 81%
Inhibition [3]: 16%

Nc1ncc(-c2cn[nH]c2)cc1-c1nc2ccc(F)cc2[nH]1
Inhibition [1]: 100%
Inhibition [2]: 53%
Inhibition [3]: 38%

Cl.O=C(O)CCCN1CCCC(=C(c2ccccc2)c2ccccc2)C1
Inhibition [1]: 82%
Inhibition [2]: 2%
Inhibition [3]: 0%

COc1cc(NC(=O)N2CCc3ccc(OCCN(C(C)C)C(C)C)cc32)cc(C(F)(F)F)c1.O=C(O)C(F)(F)F
Inhibition [1]: 100%
Inhibition [2]: 97%
Inhibition [3]: 6%

Cc1cccc2nc(-c3ccc(-c4cccc(CNCc5ccccc5)c4)cc3)[nH]c12.O=C(O)C(F)(F)F
Inhibition [1]: 100%
Inhibition [2]: 52%
Inhibition [3]: 3%

Cc1nc(-c2nc(N3CCOCC3)ncc2-c2ccsc2)sc1C
Inhibition [1]: 89%
Inhibition [2]: 75%
Inhibition [3]: 5%

O=C1c2ccc([N+](=O)[O-])cc2C(=O)N1c1ccc2[nH]ncc2c1
Inhibition [1]: 87%
Inhibition [2]: 0%
Inhibition [3]: 11%

CN(C)CCC1CCCc2ccc(NC(=O)Nc3ccc(-c4ccncc4)c4ccccc34)cc21.Cl (stereo not drawn)
Inhibition [1]: 89%
Inhibition [2]: 27%
Inhibition [3]: 34%

O=C(N[C@@H](CC1CCCCC1)C(=O)NCCN1CCCCC1)c1ccc(O)c(-c2cccc(C(F)(F)F)c2)c1
Inhibition [1]: 99%
Inhibition [2]: 97%
Inhibition [3]: 0%

CN(CCC(CCN1CCC(c2c[nH]c3ccccc23)CC1)c1ccccc1)C(=O)Nc1ccc(Cl)c(Cl)c1 (stereo not drawn)
Inhibition [1]: 91%
Inhibition [2]: 21%
Inhibition [3]: 50%

CNc1ccc(CNCc2ccc(-c3ccc(-c4nc5cc(C(F)(F)F)ccc5[nH]4)s3)cc2)cc1.O=C(O)C(F)(F)F
Inhibition [1]: 100%
Inhibition [2]: 97%
Inhibition [3]: 44%

CN(C)CCN(C)Cc1ccc(-c2cccc(NC(=O)c3cccc(C#N)c3)c2)cc1.O=C(O)C(F)(F)F
Inhibition [1]: 94%
Inhibition [2]: 11%
Inhibition [3]: 23%

COc1ccc(/C=C/C(=O)N2CCc3cc4nccc(N5CCN6CCC[C@H]6C5)c4cc32)cc1
Inhibition [1]: 100%
Inhibition [2]: 98%
Inhibition [3]: 0%

COc1ccc(NC(=O)[C@H](CC(C)C)Nc2cc(C)nc(NCC3CCCCC3)n2)cc1.O=C(O)C(F)(F)F
Inhibition [1]: 100%
Inhibition [2]: 92%
Inhibition [3]: 7%

O=C(NCCCCN1CCC(c2ccc(-c3ccco3)cc2)CC1)c1ccc(NC(=O)c2ccc(Cl)cc2)cc1
Inhibition [1]: 100%
Inhibition [2]: 97%
Inhibition [3]: 26%

COc1cccc(NC(=O)Nc2ccc(-c3oc(C(=O)NCC(c4ccccc4)N(C)C)cc3-c3ccncc3)cc2)c1.O=C(O)C(F)(F)F (stereo not drawn)
Inhibition [1]: 100%
Inhibition [2]: 99%
Inhibition [3]: 6%

CC(C)c1ccc(-c2noc(SCC(=O)N3CCCCC3C)n2)cc1 (stereo not drawn)
Inhibition [1]: 92%
Inhibition [2]: 92%
Inhibition [3]: 21%

CCOc1cc(Br)c(C(C)NC(=O)c2ccccc2)cc1OCC (stereo not drawn)
Inhibition [1]: 92%
Inhibition [2]: 10%
Inhibition [3]: 0%

CN1CCN(c2ccc(-c3cc(-c4cc(F)c(F)c(F)c4)cnc3N)cc2)CC1
Inhibition [1]: 88%
Inhibition [2]: 12%
Inhibition [3]: 58%

O=C(Nc1ccc(OC2CCN(Cc3ccccc3)C2)c(Cl)c1)c1ccco1.O=C(O)C(F)(F)F (stereo not drawn)
Inhibition [1]: 95%
Inhibition [2]: 94%
Inhibition [3]: 13%

Cc1cc(N[C@@H](Cc2ccccc2)C(=O)Nc2ccccc2)nc(NCCc2cccs2)n1.O=C(O)C(F)(F)F
Inhibition [1]: 100%
Inhibition [2]: 72%
Inhibition [3]: 0%

Cc1nc(-c2ccc(-c3ccc(NC(=O)Nc4ccc(I)c(OCCN(C)C)c4)cc3)c(C)c2)no1.Cl
Inhibition [1]: 100%
Inhibition [2]: 92%
Inhibition [3]: 47%

COc1ccc(C)c(Nc2ccnc(Nc3ccc(-c4cnc[nH]4)cc3)n2)c1.Cl
Inhibition [1]: 97%
Inhibition [2]: 6%
Inhibition [3]: 40%

N#Cc1ccc(CN2CCC(Oc3ccc(NC(=O)c4ccco4)cc3Cl)C2)cc1.O=C(O)C(F)(F)F (stereo not drawn)
Inhibition [1]: 95%
Inhibition [2]: 95%
Inhibition [3]: 13%

Cc1c(C(=O)Nc2cc(Sc3ccc(F)cc3)cc([N+](=O)[O-])c2)sc2ncn(Cc3ccccc3F)c(=O)c12
Inhibition [1]: 98%
Inhibition [2]: 45%
Inhibition [3]: 2%

COc1cc(Cc2cnc(N)nc2N)cc(OCCCCCC(N)=O)c1OC
Inhibition [1]: 90%
Inhibition [2]: 0%
Inhibition [3]: 0%

Cc1ccc(C2(C)CN(CCCOc3cccc(-c4ccc(C(=O)NC(C)C)cc4)c3)CCO2)cc1 (stereo not drawn)
Inhibition [1]: 93%
Inhibition [2]: 89%
Inhibition [3]: 15%

Cn1cncc1C(=O)Nc1cccc(-c2csc(-c3nc4ccccc4[nH]3)c2)c1
Inhibition [1]: 100%
Inhibition [2]: 64%
Inhibition [3]: 15%

CN1CCN(CCCNCc2cccc(Nc3nccc(Nc4ccc(Oc5ccccc5)cc4)n3)c2)CC1
Inhibition [1]: 100%
Inhibition [2]: 80%
Inhibition [3]: 97%

Cn1nc(-c2cccc(CN[C@@H]3CCc4ccc(O)cc43)c2)c2cnc(NCCCN3CCCC3)nc21
Inhibition [1]: 100%
Inhibition [2]: 0%
Inhibition [3]: 9%

C(=NN=c1cc[nH]c2ccccc12)c1ccncc1
Inhibition [1]: 95%
Inhibition [2]: 27%
Inhibition [3]: 7%

CCCc1cc2c3c(N)nc(N)nc3ccc2n1C(CC)CC
Inhibition [1]: 100%
Inhibition [2]: 73%
Inhibition [3]: 70%

Cc1ccccc1C1CCN(C2CCC(NC(=O)/C=C/c3cc(F)ccc3F)CC2)CC1 (stereo not drawn)
Inhibition [1]: 85%
Inhibition [2]: 36%
Inhibition [3]: 47%

O=C(Nc1cccc(C(F)(F)F)c1)N1CCOC(CCN2CCC(c3ccccc3)CC2)(c2ccc(Cl)c(Cl)c2)C1 (stereo not drawn)
Inhibition [1]: 87%
Inhibition [2]: 69%
Inhibition [3]: 15%

Br.C/C=C/C=C/C1=NCCc2cc(OCCC)ccc21
Inhibition [1]: 87%
Inhibition [2]: 40%
Inhibition [3]: 0%

NC(=O)c1ccccc1OCC(=O)Nc1cccc(-c2cccc(-c3nc4ccccc4[nH]3)c2)c1
Inhibition [1]: 88%
Inhibition [2]: 46%
Inhibition [3]: 23%

COc1cc2nccc(Nc3ccc(OCc4ccc(NC(C)=O)cc4)cc3)c2cc1OC.Cl
Inhibition [1]: 100%
Inhibition [2]: 95%
Inhibition [3]: 24%

CN(CCc1ccccn1)c1cccc2c1nc(-c1cccnc1)n2CCNCc1ccccc1.O=C(O)C(F)(F)F
Inhibition [1]: 90%
Inhibition [2]: 97%
Inhibition [3]: 12%

CCN(CCCN1CCCCC1)c1cc(C)nc(Nc2cc(C(F)(F)F)ccc2C)n1.O=C(O)C(F)(F)F
Inhibition [1]: 96%
Inhibition [2]: 41%
Inhibition [3]: 35%

Cn1nc(-c2ccccc2F)c2cc(C(=O)Nc3cccnc3)sc21
Inhibition [1]: 92%
Inhibition [2]: 82%
Inhibition [3]: 5%

CC(=O)N(C)C1CCN(Cc2ccc(-c3ccc(-c4nc5cc(F)ccc5[nH]4)s3)cc2)C1.O=C(O)C(F)(F)F (stereo not drawn)
Inhibition [1]: 98%
Inhibition [2]: 22%
Inhibition [3]: 46%

O=C(Nc1ccc(F)cc1)NC1CCN(c2ccnc3cc(Cl)ccc23)C1.O=C(O)C(F)(F)F (stereo not drawn)
Inhibition [1]: 100%
Inhibition [2]: 67%
Inhibition [3]: 17%

Cc1cccc2nc(-c3ccc(-c4ccc(CN5CCC(CCN6CCCCC6)CC5)cc4)cc3)[nH]c12.O=C(O)C(F)(F)F
Inhibition [1]: 100%
Inhibition [2]: 100%
Inhibition [3]: 99%

Cc1cc(CNC(=O)[C@H](CC2CCCCC2)Nc2ccc(C#N)c3ccccc23)c(C(F)(F)F)o1.O=C(O)C(F)(F)F
Inhibition [1]: 87%
Inhibition [2]: 55%
Inhibition [3]: 13%

CN1CCCN(Cc2cccc(-c3ccc(NC(=O)c4cccc(C#N)c4)cc3)c2)CC1.O=C(O)C(F)(F)F
Inhibition [1]: 100%
Inhibition [2]: 96%
Inhibition [3]: 27%

CN1CCC(Oc2ccc(CN3CC[C@H](NC(=O)c4ccc(Cl)c(Cl)c4)C3)c3ccccc23)C1.O=C(O)C(F)(F)F (stereo partly drawn)
Inhibition [1]: 100%
Inhibition [2]: 82%
Inhibition [3]: 52%

COc1ccc2nccc([C@@H](O)CN3CCC(NCc4cc5ccccc5s4)CC3)c2c1.O=C(O)C(=O)O
Inhibition [1]: 97%
Inhibition [2]: 53%
Inhibition [3]: 8%

O=C(O)C(F)(F)F.O=S(=O)(NCCN1CCCC1)c1cccc(-c2cccc(CNCc3ccc(F)cc3)c2)c1
Inhibition [1]: 99%
Inhibition [2]: 73%
Inhibition [3]: 41%

CCn1c(-c2nonc2N)nc2c(-c3cccc(NC(=O)Nc4ccc(C#N)cc4)c3)ncc(OCCCN)c21.O=C(O)C(F)(F)F
Inhibition [1]: 85%
Inhibition [2]: 80%
Inhibition [3]: 1%

O=C1C(c2ccccc2)=C(Nc2ccc(Cl)cc2)c2ccccc21
Inhibition [1]: 91%
Inhibition [2]: 59%
Inhibition [3]: 5%

CNCCCNCc1ccc(-c2ccc(F)c(Cl)c2)o1.Cl
Inhibition [1]: 100%
Inhibition [2]: 12%
Inhibition [3]: 22%

Cn1c(CN2CCC(N3CCc4cc(NC(=O)c5ccco5)ccc43)C2)cc2ccccc21 (stereo not drawn)
Inhibition [1]: 91%
Inhibition [2]: 92%
Inhibition [3]: 0%

CC(C)(C)C1CC(=O)CC2C(=O)N(c3ccc(Br)cc3)C(=O)C21 (stereo not drawn)
Inhibition [1]: 94%
Inhibition [2]: 7%
Inhibition [3]: 0%

COc1ccccc1Cc1c(C)nc2nc(N)nc(N)c2c1C.Cl
Inhibition [1]: 96%
Inhibition [2]: 2%
Inhibition [3]: 69%

Oc1cc(Nc2ccnc3cc(-c4ccc(CN5CCCCC5)o4)ccc23)c(Cl)cc1F
Inhibition [1]: 100%
Inhibition [2]: 81%
Inhibition [3]: 30%

CC(C)CCN1CCCN(Cc2cccc(NC(=O)c3ccc(Cl)c(Cl)c3)c2)CC1.O=C(O)C(F)(F)F
Inhibition [1]: 92%
Inhibition [2]: 13%
Inhibition [3]: 35%

CC(C)CCN1CCC(Oc2ccc(NC(=O)c3ccsc3)cc2Cl)CC1.O=C(O)C(F)(F)F
Inhibition [1]: 89%
Inhibition [2]: 81%
Inhibition [3]: 19%

COC(=O)Nc1ccc(-c2ccc(C(=O)NC3CCN(C[C@H](O)c4ccnc5ccc(OC)cc45)CC3)cc2)c(C)c1
Inhibition [1]: 100%
Inhibition [2]: 97%
Inhibition [3]: 32%
